ST2 IL33 inh = blocks human ST2 binding to IL-33; Q01638; AlphaLISA ST2-Fc/biotin-IL-33 interaction, 1 h; inhibition, % for hits at 17 µM; actives 2.3% (n = 78,000); in the data active = inhibition above about 30%
Target sequence (Q01638 whole entry, looked up): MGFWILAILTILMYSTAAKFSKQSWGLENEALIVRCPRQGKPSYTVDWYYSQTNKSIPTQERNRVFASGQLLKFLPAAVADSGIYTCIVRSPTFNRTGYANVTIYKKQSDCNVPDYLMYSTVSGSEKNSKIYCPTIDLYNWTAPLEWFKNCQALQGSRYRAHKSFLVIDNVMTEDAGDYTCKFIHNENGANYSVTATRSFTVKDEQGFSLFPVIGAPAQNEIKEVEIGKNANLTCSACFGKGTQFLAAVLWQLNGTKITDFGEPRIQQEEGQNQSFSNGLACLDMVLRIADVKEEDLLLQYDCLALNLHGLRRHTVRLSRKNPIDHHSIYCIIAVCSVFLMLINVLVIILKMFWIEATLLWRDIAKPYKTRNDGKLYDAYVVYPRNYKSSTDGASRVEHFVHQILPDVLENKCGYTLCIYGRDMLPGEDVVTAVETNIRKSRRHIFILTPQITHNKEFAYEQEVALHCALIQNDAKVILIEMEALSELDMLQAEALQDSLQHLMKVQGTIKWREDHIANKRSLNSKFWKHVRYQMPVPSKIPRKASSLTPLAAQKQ
* = called active by the depositor; i = inactive; ! = not confirmed by another sample. Only a selection was taken, and hits are over-represented in it overall.

SMILES	ST2 IL33 inh
O=C(CN1C(=O)C2CCCCN2C(=O)c2ccccc21)N1CCN(Cc2ccccc2)CC1 (configuration not stated)	i
O=C1c2cccc([N+](=O)[O-])c2C(=O)N1C1CCCCCCC1	36%*
O=c1oc2ccccc2cc1-c1nc(-c2cccs2)cs1	51%*
COc1ccc(/C=C2\CCC/C(=C\c3ccc(OC)c(OC)c3)C2=O)cc1OC	30%*
CC(C)(C)c1[nH]nc2c1C(c1ccccc1Cl)C(C#N)=C(N)O2 (configuration not stated)	i
Oc1cccc2ccc(/C=C/c3cc4c(cc3Cl)OCO4)nc12	32%*
CCC(Sc1nc2c(cc1C#N)CCCCC2)C(=O)Nc1cc(C)on1 (configuration not stated)	30%*
COC(=O)[C@@H]1Cc2ncn(Cc3ccc(Cl)cc3)c2CN1S(C)(=O)=O	i
CCSC1=N/C(=C\c2ccc(C(=O)O)cc2)C(=O)S1	i
CO[C@H]1[C@H](NC(=O)Cc2cccs2)c2ccccc2C12CCN(Cc1cnc(SC)nc1)CC2	i
CC(=O)N(CN1C(=O)c2ccccc2C1=O)c1cccc(C)c1	i
O=C1CC(c2ccc(F)c(Br)c2)c2ccc3ccccc3c2N1 (configuration not stated)	i
O=C(CC1(c2ccccc2)CC(=O)N(Cc2cccs2)C1=O)N1CC[C@@H]2CCCC[C@H]2C1 (some centres not stated)	i
CC1CCc2c(sc(NC(=O)c3ccccc3Cl)c2C(=O)NCc2ccco2)C1 (configuration not stated)	i
COc1ccc(C2CC(c3ccccc3)=NN2C(=O)c2ccccc2)cc1 (configuration not stated)	i
Cc1ccc(-c2noc(CCC(=O)Nc3ccc4c(c3)OCO4)n2)cc1	i
Cc1cccc(C(=O)n2nc(C)c(Sc3ccc([N+](=O)[O-])cc3)c2C)c1	30%*
Cc1sc2c(c1C)c(=O)n(-c1ccc(Cl)cc1)c(=O)n2CC(=O)N1CCCC1	i
O=C(CSc1nnc2c3ccccc3n(CCc3ccccc3)c2n1)N1CCOCC1	33%*
Cc1ccc(CCC(=O)N2CCC(Cn3cc(CO)nn3)CC2)cc1C	i
Cc1ccc(NS(=O)(=O)c2cc(Br)cc3c2N(C(=O)C2CC2)CC3)cc1	i
COc1ccc([N+](=O)[O-])cc1NC(=O)c1coc(=O)c2ccccc12	i
COC(=O)[C@@H]1CN(C(=O)c2cccc(F)c2)CCN1C(=O)c1cccnc1	i
CN(c1ncccc1C(=O)N1CCC(N2CCCC2=O)CC1)C1CCCCC1	i
CCOc1cc(/C=C2/SC(=Nc3ccccc3)NC2=O)ccc1OC	i
SMILES	ST2 IL33 inh
O=C(Nc1ccc(-c2ccn[nH]2)cc1)C1CCCN(C/C=C/c2ccccc2)C1 (configuration not stated)	i
O=[N+]([O-])c1ccc(CSc2nnc3c(n2)[nH]c2ccccc23)cc1	i
O=C(Nc1ccc2nc(-c3ccccn3)c(-c3ccccn3)nc2c1)N1CCOCC1	i
Cc1nc2c(C(=O)N3CCOCC3)c[nH]n2c(=O)c1Cc1ccc(Cl)cc1	i
COc1cc(Cl)c(Nc2nc(-c3nnc(-c4ccc(C)cc4)o3)nc3ccccc23)c(OC)c1	i
NC(N)=NS(=O)(=O)c1ccc(N=Cc2cc(Br)cc(Br)c2O)cc1	i
CCC(C)C1N=C2c3ccccc3N=C(SCC(=O)Nc3ccc(OC)cc3OC)N2C1=O (configuration not stated)	i
COc1ccccc1NC(=O)C(Cc1ccccc1)N1C(=O)c2ccccc2C1=O (configuration not stated)	i
COc1cc(C=O)ccc1OCCOc1ccc(Br)cc1Cl	i
O=C(O)c1cc2c3c(c1)C1C=CCC1C(c1ccc(F)cc1)N3CC1CC=CC21 (configuration not stated)	i
NC(=NS(=O)(=O)c1cccs1)c1ccccc1	i
COc1cc(C=O)cc(Cl)c1OCc1ccc(Br)cc1	i
O=C(O)CCNC(=O)/C(=C/c1ccc2c(c1)OCO2)NC(=O)c1ccc(Br)cc1	i
CCOC(=O)c1c(NC(=O)c2ccc(S(=O)(=O)N3CCCC3)cc2)sc2c1CCN(C)C2	i
COc1ccccc1OCCOc1cccc(Cl)c1	i
COc1ccc2nc3oc(C(=O)N4CCN(c5ccccc5OC)CC4)cc3cc2c1	i
Cc1cc(-n2cccn2)ccc1CN1CCN(c2cc(=O)[nH]c(N)n2)CC1	40%*
CS(=O)(=O)NC[C@H]1O[C@@H](CC(=O)NCc2ccc(F)cc2)[C@H](O)[C@@H]1O	i
CCc1ccc(C(=O)CC2(O)C(=O)Nc3ccccc32)cc1 (configuration not stated)	i
COc1ccccc1NC(=O)COc1ccc(C)c(C)c1	i
Cc1c(NC(=O)c2ccccc2)cccc1[N+](=O)[O-]	i
O=C(O)COc1ccc(NC(=O)C2CCCCC2)cc1	i
O=C(O)COc1ccc(C=C2C(=O)c3ccccc3C2=O)cc1Cl	i
Cc1nnc(-c2cccc(-c3cc(NCc4ccccn4)nc4[nH]ccc34)c2)o1	35%*

Bioassay records deposited in PubChem by Paczesny and Yang Labs, IUPUI and University of Michigan.
